The values that follow come from PubChem BioAssay AID2732 (Emory University Molecular Libraries Screening Center, 2010).

Among all 220,000 compounds or so, about 8,200 (3.7%) were called active. This is one part of a sample in which actives are shown more often than they occur. A number with no mark means an inactive call.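 How the source made its calls: active means compounds that reduced the stress-induced luciferase reporter signal by more than about 70% of percent inhibition (limit read from the data); inactive means the rest.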

A short description of this assay: inhibitors of CHOP promoter induction, primary screen, cell-based, unfolded protein response, luciferase reporter (AID 2732).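 Further: 0% = tunicamycin plus vehicle and 100% = wells without tunicamycin.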 The following applies: CHO-K1 CHOP-promoter luciferase, tunicamycin-induced, 15-18 h; at 10 µM; active compounds read high.
`O=S(=O)(c1ccc(Cl)cc1)N1CCCN(c2ccc(C(F)(F)F)cn2)CC1`: the inhibition is 21.2%.

For `CC(=O)N(OCc1ccc(OC(C)C)c(Cl)c1)C(C)=O`, the inhibition was -4.06%.

Regarding `COc1ccccc1P(=O)(c1ccccc1)c1ccccc1NC(C)=O` (stereo not given), the inhibition was 10.1%.

Turning to `CCN(CC)S(=O)(=O)c1ccc2nc(COC(=O)c3n[nH]c4ccccc34)[nH]c2c1`, the inhibition was 104% (active).

`CC(C)c1ccc(N2CCN(C(=O)c3ccccc3NC(=O)/C=C(\C(=O)O)c3ccccc3)CC2)cc1`: the inhibition is 110% (active).

As to `Cc1cccc(S(=O)(=O)CC(=O)Nc2nc(-c3ccccc3)cs2)c1`, the inhibition is -8.42%.

Regarding `CCCN1CNC(=S)N(CCc2ccccc2)C1`, the inhibition is 1.62%.

For the molecule `O=C(CCCCCN1C(=O)c2cccc3cccc(c23)C1=O)NCc1ccco1`, the inhibition is 7.37%.

For the molecule `CC(C)n1c(CN2CCN(Cc3ccccc3)CC2)nc2ccccc21`, the inhibition is -0.64%.

`CC12CN3CCN(CC(C3)/C1=N\NC(=O)c1ccccc1N)C2`: the inhibition was 7.18%.

Consider `COc1ccc(NC(=O)C2=C(C)NC(=O)NC2c2ccccc2[N+](=O)[O-])cc1` (stereo not given), for which the inhibition is -5.78%.

For `COCCOC(=O)C1=C(C)NC(=O)CC1c1cc2c(cc1Br)OCO2` (stereo not given), the inhibition is -14.4%.

On to `COc1ccc(C2CC(c3ccccc3)=NN2C(=O)c2ccc(Cl)c([N+](=O)[O-])c2)cc1` (stereo not given), for which the inhibition was -21.3%.

For the molecule `Cc1nc(-c2ccccc2)sc1-c1nnc(C2CC2)o1`, the inhibition was -9.64%.

As for `COc1ccc(CCN2C(=O)N(c3ccc(OC)cc3)C(=O)C2CC(=O)Nc2ccc(OC)cc2)cc1` (stereo not given), the inhibition was -32.7%.

For `O=C(CCn1nnc2ccccc2c1=O)N[C@@H](Cc1c[nH]c2ccccc12)C(=O)O`, the inhibition was 5.85%.

As to `CO/N=C/CC(=O)c1ccc(OC)cc1`, the inhibition is -19.6%.

Regarding `Cc1ccc(S(=O)(=O)NNC(=O)Nc2cccc3ccccc23)cc1`, the inhibition is 36.5%.

With `Cc1ccc(S(=O)(=O)/N=C(/NC(=S)Nc2c(C)n(C)n(-c3ccccc3)c2=O)c2ccccc2)cc1`, the inhibition was 5.21%.

Take `FC(F)(F)c1cccc(NC(=S)Nc2cccc(Cl)c2)c1`: the inhibition is 87.2% (active).

Turning to `Cc1ccc(-n2c(=O)cc(N3CCN(Cc4ccccc4)CC3)[nH]c2=O)cc1`, the inhibition was -31.4%.

With `O=C(NNc1ncnc2c1cnn2-c1ccccc1)c1ccco1`, the inhibition was 2.45%.

Consider `CC(=O)N1CCN(C(=O)Nc2cccc(C(F)(F)F)c2)CC1`, for which the inhibition was 26.5%.

Turning to `COCCN(CCOC)C(=S)Nc1ccccc1Cl`, the inhibition was 15.1%.

In the case of `CCc1ccc(NC(=O)CS(=O)CC(=O)NCCCc2ccccc2)cc1` (stereo not given), the inhibition was 75.9% (active).

With `O=C(CN1CCOCC1)N/N=C/c1ccc(-c2ccc(Br)cc2)o1`, the inhibition is 32.5%.

For `CC(C)(C)c1cc(NC(=O)NN2CCOCC2)nn1-c1c(Cl)cc(Cl)cc1Cl`, the inhibition was 11.2%.

For the molecule `O=C(Nc1nnc(COc2ccccc2)s1)Nc1ccccc1F`, the inhibition was 96.7% (active).

Take `CN(C)S(=O)(=O)c1cccc(-c2nn(-c3ccccc3)cc2/C=C2\SC(=S)N(CC(=O)O)C2=O)c1`: the inhibition is 4.39%.

In the case of `O=C(CN1CCCCCC1)Nc1ccc(Br)cc1Br`, the inhibition is 84.9% (active).

In the case of `COC(=O)c1cc(C(=O)OCC(=O)Nc2cc(C)on2)cc([N+](=O)[O-])c1`, the inhibition was 4.62%.

With `Cc1[nH]n(-c2ccccc2)c(=O)c1N=Nc1ccccc1C(=O)N1CCCCC1`, the inhibition is 59.1%.

In the case of `N/C(=N\OC(=O)Nc1ccc(Cl)c(Cl)c1)c1ncc(C(F)(F)F)cc1Cl`, the inhibition is 87.9% (active).

For the molecule `C/C=C/C(=O)Nc1ccc(N2CCN(c3ccc(C(F)(F)F)cn3)CC2)nc1`, the inhibition is 1.12%.

As for `Cc1noc(C)c1-c1nc(CSc2ccc(Cl)cc2)no1`, the inhibition was 20.1%.

For `COc1ccc(/C=C2\N=C3CCCN3C2=O)cc1`, the inhibition is -36.1%.

In the case of `O=C(CSc1ncn[nH]1)Nc1nc(-c2cccc([N+](=O)[O-])c2)cs1`, the inhibition was 7.63%.

In the case of `O=C(Nc1ccccc1C(F)(F)F)c1cc(-c2ccc(O)cc2)on1`, the inhibition was 105% (active).

For the molecule `CCOc1ccc(/C=N/NC(=O)CSc2ccccn2)cc1O`, the inhibition was 3.02%.

In the case of `COc1ccc(Cc2cc(-c3ccc(F)cc3)n[nH]c2=O)cc1`, the inhibition was 15.3%.

As for `Nc1nc(CC(=O)CSc2ccc(Cl)cc2)nc(Nc2ccc(F)cc2)n1`, the inhibition is 81.9% (active).

For the molecule `COCCN1C(=O)N[C@@H](c2ccccc2)C(C(=O)OC)=C1C`, the inhibition is -1.22%.

For the molecule `O=C(NC(=S)Nc1cccc2c(O)cccc12)c1cccc(Br)c1`, the inhibition was 32.1%.

Turning to `NC(=O)c1sc2nc3c(c(-c4ccccc4)c2c1N)CCC3`, the inhibition was 70.9% (active).

With `Nc1ccc2nn(-c3ccc(Cl)cc3)nc2c1`, the inhibition was 30.4%.

`Cc1nc2nc(SCC(=O)c3ccccc3)[nH]c2cc1Br`: the inhibition was -0.2%.

As to `COc1ccccc1N1CCN(C(=O)c2ccc(S(=O)(=O)N3CCCCC3)cc2)CC1`, the inhibition was 10.2%.

`CC(C)(C)NC(=O)Cn1nnc(-c2ccccc2Cl)n1`: the inhibition is 2.55%.

As for `O=[N+]([O-])c1cccc2ncccc12`, the inhibition was 15.2%.

With `CSc1sc(C(=O)NNC(=O)c2ccc(Cl)cc2)c2c1C=CCC2`, the inhibition was 0.19%.

As for `Cc1nnc(SCc2cc(=O)[nH]c(N3CCN(Cc4ccccc4)CC3)n2)s1`, the inhibition is 39.7%.

On to `Cc1cccc(NC(=O)c2ccc([N+](=O)[O-])o2)c1`, for which the inhibition was -27%.

With `COc1ccc(C(=O)Nc2ccccc2C(=O)N/N=C/c2ccccc2OC)cc1`, the inhibition was -12.8%.

Take `Cc1ccc(NC(=S)NC(=O)/C=C/c2ccc(Cl)cc2)cc1`: the inhibition was 17.9%.

`CC(O)c1nc2c(c(=O)n(C)c(=O)n2C)n1C` (stereo not given): the inhibition is 10.6%.

Turning to `Cc1ccccc1NC(=S)Nc1cccc([N+](=O)[O-])c1`, the inhibition is 4.63%.

Consider `Cn1c2ccc(F)cc2c2nnc(NN)nc21`, for which the inhibition was 13.9%.

Take `CCN(CC)c1ccc(/C=N/NC(=O)c2cnccn2)c(O)c1`: the inhibition was 47.2%.

Consider `Cc1c(NC(=O)C(=O)N/N=C/c2cccs2)c(=O)n(-c2ccccc2)n1C`, for which the inhibition is 9.69%.

As for `Cc1ccc(-c2csc(-c3c[nH]c4ccccc34)n2)cc1`, the inhibition is 98.1% (active).

Regarding `Cn1cc(Cl)c(C(=O)NNC(=S)Nc2cccc(Cl)c2)n1`, the inhibition was 9.14%.

For `CCOC(=O)c1nnn(-c2nonc2OC)c1-c1ccccc1`, the inhibition is 24.9%.

In the case of `O=C(CSCC(=O)Nc1cccc([N+](=O)[O-])c1)Nc1ccccc1`, the inhibition was -4.34%.

With `Cc1cc(NC(=O)CCC(=O)N(c2cccc(F)c2)C(C(=O)NC2CCCC2)c2ccncc2)no1` (stereo not given), the inhibition is -6.58%.

In the case of `COc1ccc(CCNS(=O)(=O)c2cccc3cccnc23)cc1OC`, the inhibition was 0.78%.

Turning to `Cc1cc2nc3c(=O)n(Cc4ccccc4)c(=O)[nH]c3nc2cc1N`, the inhibition is 3.92%.

For `Cc1ccc(S(=O)(=O)N(C)C)cc1NC(=O)c1n[nH]c(=O)c2ccccc12`, the inhibition was 2.56%.

Regarding `COc1ccccc1C(c1nnnn1CC1CCCO1)N1CCN(c2ccccc2)CC1` (stereo not given), the inhibition was -9.42%.

Turning to `CCCCC(CC)CNC(=O)C(=O)C1C(=O)Nc2ccccc21` (stereo not given), the inhibition was 86.7% (active).

For `O=C1N/C(=C/c2cccn2-c2ccccc2)C(=O)N1c1cccc(Cl)c1`, the inhibition was 86.8% (active).

In the case of `Cc1ccc(SCCC(=O)OCC(=O)Nc2ncc(Cl)cc2Cl)cc1`, the inhibition was 82% (active).

As to `O=C1CC(Cc2ccc(Cl)cc2)C(=O)N1c1cc(Cl)ccn1` (stereo not given), the inhibition was 7.86%.

`CC(/C=C/c1ccccc1)=N\NC(=O)C1CC1(C)c1ccccc1` (stereo not given): the inhibition is 43.4%.

For `Cc1cnc(NC(=O)c2ccccn2)s1`, the inhibition is 8.8%.

`CC12C(=O)N(c3ccccc3)C(=O)C1C(c1ccccc1)N1CCCN12` (stereo not given): the inhibition is 7.95%.

Consider `COc1ccc(CCNC(=O)C(Sc2ccccn2)c2ccccc2)cc1OC` (stereo not given), for which the inhibition is 6.29%.

Regarding `CCOC(=O)c1sc2nc(C)[nH]c(=O)c2c1C`, the inhibition is 3.38%.

`CCOC(=O)N1CCN(C(=O)C2CCN(Cc3ccc(OC)cc3OC)CC2)CC1`: the inhibition was 18.3%.

Take `CSCC[C@H](NC(=O)OC(C)(C)C)C(=O)N/N=C/c1cc2ccc(C)cc2nc1Cl`: the inhibition is 73.9% (active).

With `CCc1ccccc1NC(=O)/C(=C/c1ccccc1)c1ccccc1`, the inhibition is 84.8% (active).

On to `O=c1[nH]c2ccccc2n2c(-c3ccccc3)nnc12`, for which the inhibition is 10.4%.

Consider `Cc1ccc(C(=O)N(CN2CCCC2=O)c2ccc(F)cc2)cc1`, for which the inhibition is -13.1%.

With `COc1ccc(C2/C=C\CN(S(=O)(=O)c3cccs3)CC(=O)N2Cc2ccc(F)cc2)cc1` (stereo not given), the inhibition was 4.62%.

With `CCOC(=O)CN(Cc1ccc(OC)c(OC)c1)S(=O)(=O)c1ccc(OC)cc1`, the inhibition was -1.05%.

Turning to `COc1ccc(C(=O)Nc2ccccc2C(=O)N/N=C/c2ccc(O)c(OC)c2)cc1`, the inhibition was 88.8% (active).

`O=C(O)CSCC(=O)Nc1cccc(C(F)(F)F)c1`: the inhibition is -3.97%.

On to `CCOc1ccc(N=Cc2c(O)n(-c3cccc(C)n3)c(=O)c3ccccc23)cc1`, for which the inhibition was -5.5%.

As for `COCCn1c(CN(Cc2ccccc2)Cc2ccccc2)nc2c1c(=O)n(C)c(=O)n2C`, the inhibition is 63.3%.

Regarding `O=C(NCc1ccccc1)c1ccc(CNc2c(N3CCCC3)c(=O)c2=O)cc1`, the inhibition is 3.8%.

Take `CCOc1ccc(S(=O)(=O)NCCSc2ccccc2)cc1`: the inhibition was 95.6% (active).
